Measurements as given in PubChem BioAssay (NCI).
About 83,000 compounds went through this panel and 20% of them were active in at least one assay; those are over-represented in the sample as a whole.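 96-well plates, one dose, 48 hours. Percent growth reported; active if below 10.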 Calls of active or inactive are those of the source.

Assays:
Experiment in all cases: NCI-60 one-dose screen, 48 h (100 = growth as untreated, 0 = no growth, -100 = all killed)
Conditions in all cases: 10 µM
NCI-H23 lung = test system: NCI-H23 lung
NCI-H522 lung = test system: NCI-H522 lung
MDA-MB-231 breast = test system: MDA-MB-231 breast
M14 melanoma = test system: M14 melanoma
SK-MEL-5 melanoma = test system: SK-MEL-5 melanoma
UACC-62 melanoma = test system: UACC-62 melanoma
LOX IMVI melanoma = test system: LOX IMVI melanoma
CCRF-CEM leukemia = test system: CCRF-CEM leukemia
SR leukemia = test system: SR leukemia
OVCAR-8 ovarian = test system: OVCAR-8 ovarian
OVCAR-5 ovarian = test system: OVCAR-5 ovarian
SK-OV-3 ovarian = test system: SK-OV-3 ovarian
IGROV1 ovarian = test system: IGROV1 ovarian
HS 578T breast = test system: HS 578T breast
NCI/ADR-RES ovarian = test system: NCI/ADR-RES ovarian
T-47D breast = test system: T-47D breast
SW-620 colon = test system: SW-620 colon
MCF7 breast = test system: MCF7 breast
HCT-116 colon = test system: HCT-116 colon
KM12 colon = test system: KM12 colon

Measured: growth

C[C@@H]1CCC/C=C/[C@H]2C[C@@H](O)C[C@@H]2[C@@H](O)/C=C/C(=O)O1
inactive: UACC-62 melanoma 25.9% | CCRF-CEM leukemia 12.3% | OVCAR-5 ovarian 30.5% | HS 578T breast 42% | SW-620 colon 10.3% | MCF7 breast 10.8% | KM12 colon 14.9%
active: NCI-H23 lung 5.85% | NCI-H522 lung -26.3% | MDA-MB-231 breast -62.2% | M14 melanoma 6.74% | SK-MEL-5 melanoma -92.8% | LOX IMVI melanoma -70% | SR leukemia 1.7% | OVCAR-8 ovarian 3.04% | SK-OV-3 ovarian 8.48% | IGROV1 ovarian 5.5% | NCI/ADR-RES ovarian 9.17% | T-47D breast 7.4% | HCT-116 colon -1.47%

NC1CCc2cc(O)c(O)cc2C1 (stereo not given)
inactive: NCI-H23 lung 91.8% | NCI-H522 lung 92.3% | MDA-MB-231 breast 101% | M14 melanoma 83.5% | SK-MEL-5 melanoma 87.4% | UACC-62 melanoma 99.4% | LOX IMVI melanoma 70.9% | CCRF-CEM leukemia 48% | OVCAR-8 ovarian 101% | OVCAR-5 ovarian 91.4% | SK-OV-3 ovarian 104% | IGROV1 ovarian 97.9% | HS 578T breast 100% | NCI/ADR-RES ovarian 85.6% | T-47D breast 88.9% | SW-620 colon 93.1% | MCF7 breast 63.6% | HCT-116 colon 58.1% | KM12 colon 97.5%
active: SR leukemia -24.1%

CC1=C(CN(O)C(N)=O)C2=C(C)C3(CC3)[C@@](C)(O)C(=O)C2=C1
inactive: CCRF-CEM leukemia 94.7% | SR leukemia 67.6% | OVCAR-5 ovarian 17.5% | IGROV1 ovarian 11.1% | SW-620 colon 86%
active: NCI-H23 lung -28.5% | NCI-H522 lung 0.934% | MDA-MB-231 breast 6.59% | M14 melanoma -63% | SK-MEL-5 melanoma -61.6% | UACC-62 melanoma -19.7% | LOX IMVI melanoma -27.6% | OVCAR-8 ovarian 1.75% | SK-OV-3 ovarian -16.3% | HS 578T breast -16.8% | NCI/ADR-RES ovarian -5.11% | T-47D breast -3.77% | MCF7 breast 9.79% | HCT-116 colon 4.72% | KM12 colon 3.43%

N#Cc1c(-n2c(Br)c(Br)c3cc(Br)ccc32)[nH]c2c(Br)cc(Br)cc12
inactive: CCRF-CEM leukemia 13.2% | OVCAR-5 ovarian 33% | IGROV1 ovarian 25.4%
active: NCI-H23 lung -36.4% | NCI-H522 lung -14.8% | MDA-MB-231 breast -2.11% | M14 melanoma -32.4% | SK-MEL-5 melanoma -76.8% | UACC-62 melanoma -30.8% | LOX IMVI melanoma -25.2% | SR leukemia 0.987% | OVCAR-8 ovarian 1.23% | SK-OV-3 ovarian -44.3% | HS 578T breast -6.84% | NCI/ADR-RES ovarian -2.1% | T-47D breast -13% | SW-620 colon 4.15% | MCF7 breast -13.6% | HCT-116 colon -66.1% | KM12 colon -19.4%

CC1=C2C(=C[C@@](C)(COC(=O)c3ccc(S(=O)(=O)F)cc3)[C@@H]2O)C(=O)[C@](C)(O)C12CC2
active: NCI-H23 lung -32.2% | NCI-H522 lung -64.5% | MDA-MB-231 breast -16.3% | M14 melanoma -85% | SK-MEL-5 melanoma -82.5% | UACC-62 melanoma -77.1% | LOX IMVI melanoma -40.2% | CCRF-CEM leukemia 9.59% | SR leukemia -0.78% | OVCAR-8 ovarian -31.1% | OVCAR-5 ovarian -12.4% | SK-OV-3 ovarian -24.7% | IGROV1 ovarian -13.9% | HS 578T breast -16% | NCI/ADR-RES ovarian -3.75% | T-47D breast 0.908% | SW-620 colon -20.5% | MCF7 breast 1.68% | HCT-116 colon -4.41% | KM12 colon 7.74%

N#Cc1nc(-c2ccccc2)oc1N1CCC(S(=O)(=O)F)CC1
inactive: NCI-H23 lung 99.2% | NCI-H522 lung 93.9% | MDA-MB-231 breast 98.7% | M14 melanoma 106% | SK-MEL-5 melanoma 96.3% | UACC-62 melanoma 98.1% | LOX IMVI melanoma 104% | CCRF-CEM leukemia 100% | SR leukemia 83.4% | OVCAR-8 ovarian 94.3% | OVCAR-5 ovarian 104% | SK-OV-3 ovarian 107% | IGROV1 ovarian 103% | HS 578T breast 98.5% | NCI/ADR-RES ovarian 104% | T-47D breast 106% | SW-620 colon 103% | MCF7 breast 98.2% | HCT-116 colon 101% | KM12 colon 97.1%

CC1=C2C(=C[C@@](C)(COC(=O)c3ccc(S(=O)(=O)F)cc3)[C@@H]2OC(=O)c2ccc(S(=O)(=O)F)cc2)C(=O)[C@](C)(O)C12CC2
inactive: CCRF-CEM leukemia 36.3% | SR leukemia 16.3% | HS 578T breast 33.4% | KM12 colon 28.2%
active: NCI-H23 lung -21.4% | NCI-H522 lung -52% | MDA-MB-231 breast 1.44% | M14 melanoma -46.3% | SK-MEL-5 melanoma -96.9% | UACC-62 melanoma -38.7% | LOX IMVI melanoma 6.84% | OVCAR-8 ovarian 5.91% | OVCAR-5 ovarian 4.81% | SK-OV-3 ovarian -9.96% | IGROV1 ovarian 0.149% | NCI/ADR-RES ovarian 9.12% | T-47D breast -20% | SW-620 colon -3.99% | MCF7 breast 6.34% | HCT-116 colon 0.583%
